Assay results published in PubChem BioAssay (Tox21).
Inconclusive results are not listed. Active and inactive are the calls of the source. Unless noted, calls follow the shape of the dose curve; as a rule, active = well fitted curve in the direction sought with a large enough effect in the repeat runs; inconclusive = weak or mixed curves; inactive = no such curve, though single readings can be large; an effect the other way counts as inactive or inconclusive.

Columns and labels:
[1] = qHTS assay to test for compound auto fluorescence at 535 nm (green) in HEK293 cells (AID 720680)
[2] = qHTS assay to test for compound auto fluorescence at 460 nm (blue) in HEK293 cell free culture (AID 720681)
Procedure, shortened: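 Test compounds were pinned into cell-free culture medium (DMEM with 10% FBS) and fluorescence was read directly at Ex/Em 405/460 nm. Signals were expressed as fluorescence equivalents of triamterene, with DMSO vehicle as control.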

[3] = qHTS assay to test for compound auto fluorescence at 535 nm (green) in HEK293 cell free culture (AID 720682)
Procedure, shortened: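 Each library compound, or DMSO control, is added by pintool to medium alone, comprising DMEM and 10% FBS. Emission at 535 nm following 485 nm excitation is quantified against fluorescein.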

[4] = qHTS assay to test for compound auto fluorescence at 590 nm (red) in HEK293 cell free culture (AID 720683)
Procedure, shortened: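 Tox21 10K library compounds were pinned into cell-free DMEM with 10% FBS and fluorescence was read at excitation 540 nm. Activity is expressed as Rose Bengal sodium equivalency.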

[5] = qHTS assay to test for compound auto fluorescence at 590 nm (red) in HepG2 cell free culture (AID 720684)
Procedure, shortened: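 Readout: intrinsic compound fluorescence at 590 nm emission after 540 nm excitation, scaled to Rose Bengal sodium. Matrix was cell-free MEM with 10% FBS; DMSO vehicle wells served as control.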

[6] = qHTS assay to test for compound auto fluorescence at 460 nm (blue) in HepG2 cell free culture (AID 720685)
Procedure, shortened: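 Cell-free plates of MEM plus 10% FBS received 23 nL compound or DMSO vehicle; blue-channel (405/460 nm) intensity scored against triamterene as reference fluorophore.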

[7] = qHTS assay to test for compound auto fluorescence at 535 nm (green) in HepG2 cell free culture (AID 720686)
[8] = qHTS assay to test for compound auto fluorescence at 460 nm (blue) in HepG2 cells (AID 720687)
Procedure, shortened: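 Cells (2,000/well in MEM with 10% FBS) attached overnight at 37 C, then were exposed to compound or DMSO for 1 hr at 37 C, 5% CO2. Fluorescence read at Ex/Em 405/460 nm, expressed as triamterene-equivalent signal.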

[9] = target: Glucocorticoid receptor (Homo sapiens) (UniProt P04150); experiment: qHTS assay to identify small molecule agonists of the glucocorticoid receptor (GR) signaling pathway (AID 720691; active = well fitted activation curve with a large enough effect in the signal ratio in the repeat runs, not every such curve was filed as active; the % refers to the signal ratio); conditions: GR-bla HeLa, beta-lactamase reporter ratio, 18 h; activation: at 62.4 µM (top of the series)
Sequence of Glucocorticoid receptor (Homo sapiens) (P04150 whole entry, looked up): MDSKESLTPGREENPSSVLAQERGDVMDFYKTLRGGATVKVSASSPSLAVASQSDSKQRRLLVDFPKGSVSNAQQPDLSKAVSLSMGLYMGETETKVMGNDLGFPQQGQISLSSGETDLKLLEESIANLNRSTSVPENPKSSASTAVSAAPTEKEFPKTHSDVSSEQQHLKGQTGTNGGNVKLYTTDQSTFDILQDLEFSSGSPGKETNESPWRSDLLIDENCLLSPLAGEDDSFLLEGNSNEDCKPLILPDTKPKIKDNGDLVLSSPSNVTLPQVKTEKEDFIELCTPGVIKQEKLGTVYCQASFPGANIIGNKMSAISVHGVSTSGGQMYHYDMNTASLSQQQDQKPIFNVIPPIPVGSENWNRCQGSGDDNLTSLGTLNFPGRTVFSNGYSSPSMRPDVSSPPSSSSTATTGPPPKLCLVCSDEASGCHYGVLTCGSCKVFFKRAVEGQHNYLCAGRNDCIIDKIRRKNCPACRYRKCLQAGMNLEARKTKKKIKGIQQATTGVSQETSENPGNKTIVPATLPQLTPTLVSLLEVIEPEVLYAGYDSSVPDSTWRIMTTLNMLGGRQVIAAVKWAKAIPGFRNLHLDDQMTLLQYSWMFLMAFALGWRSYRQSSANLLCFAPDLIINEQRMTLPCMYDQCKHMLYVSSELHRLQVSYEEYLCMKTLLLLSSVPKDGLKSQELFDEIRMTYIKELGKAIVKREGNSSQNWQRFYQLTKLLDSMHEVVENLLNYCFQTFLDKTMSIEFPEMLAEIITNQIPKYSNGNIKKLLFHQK
Procedure, shortened: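 Compounds in DMSO, alongside positive controls, were added to GR-bla HeLa reporter cells and incubated 18 h at 37 C; GRE-driven beta-lactamase was detected by fluorescence after 2 h with FRET substrate at room temperature.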

[10] = target: Glucocorticoid receptor (Homo sapiens) (UniProt P04150); experiment: qHTS assay to identify small molecule antagonists of the glucocorticoid receptor (GR) signaling pathway (AID 720692; active = well fitted inhibition curve with a large enough effect in the signal ratio in the repeat runs, not every such curve was filed as active; the % refers to the signal ratio)
Procedure, shortened: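 In a 1536-well cell format, compounds were added 4 h after seeding GR-bla HeLa cells, together with dexamethasone at 5 nM final; reporter activity was measured by FRET-substrate fluorescence following 18 h at 37 C.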

[11] = qHTS assay to identify small molecule antagonists of the glucocorticoid receptor (GR) signaling pathway - cell viability counter screen (AID 720693); also: nearly all actives have a fitted effect of over 55% in size
[12] = qHTS assay for identifying genotoxic compounds that show differential cytotoxicity against isogenic chicken DT40 cell lines with known DNA damage response pathways - wild type cell line (AID 743012); also: nearly all actives have a fitted effect of over 60% in size
Procedure, shortened: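 Viability of DNA repair-proficient chicken DT40 cells was assessed by CellTiter-Glo luminescence following 40 h compound exposure at 37 C/5% CO2.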

[13] = qHTS assay for identifying genotoxic compounds that show differential cytotoxicity against isogenic chicken DT40 cell lines with known DNA damage response pathways - Rev3 mutant cell line (AID 743014); also: nearly all actives have a fitted effect of over 55% in size
[14] = qHTS assay for identifying genotoxic compounds that show differential cytotoxicity against isogenic chicken DT40 cell lines with known DNA damage response pathways - Rad54/Ku70 mutant cell line (AID 743015); also: nearly all actives have a fitted effect of over 60% in size
[15] = qHTS assay to identify small molecule antagonists of the androgen receptor (AR) signaling pathway - cell viability counter screen (AID 743033; also: nearly all actives have a fitted effect of over 45% in size)
[16] = qHTS assay to identify small molecule antagonists of the androgen receptor (AR) signaling pathway using the MDA cell line - cell viability counter screen (AID 743041; also: nearly all actives have a fitted effect of over 45% in size)
Procedure, shortened: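 qHTS viability read-out; MDA-kb2 AR-luc; R1881-stimulated; 16 h exposure at 37C, 0% CO2; CellTiter-Fluor, 30 min; fluorescence intensity.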

[17] = target: Androgen receptor (Homo sapiens) (UniProt P10275); experiment: qHTS assay to identify small molecule antagonists of the androgen receptor (AR) signaling pathway (AID 743035; active = well fitted inhibition curve with a large enough effect in the signal ratio in the repeat runs, not every such curve was filed as active; the % refers to the signal ratio)
Sequence of Androgen receptor (Homo sapiens) (P10275 whole entry, looked up): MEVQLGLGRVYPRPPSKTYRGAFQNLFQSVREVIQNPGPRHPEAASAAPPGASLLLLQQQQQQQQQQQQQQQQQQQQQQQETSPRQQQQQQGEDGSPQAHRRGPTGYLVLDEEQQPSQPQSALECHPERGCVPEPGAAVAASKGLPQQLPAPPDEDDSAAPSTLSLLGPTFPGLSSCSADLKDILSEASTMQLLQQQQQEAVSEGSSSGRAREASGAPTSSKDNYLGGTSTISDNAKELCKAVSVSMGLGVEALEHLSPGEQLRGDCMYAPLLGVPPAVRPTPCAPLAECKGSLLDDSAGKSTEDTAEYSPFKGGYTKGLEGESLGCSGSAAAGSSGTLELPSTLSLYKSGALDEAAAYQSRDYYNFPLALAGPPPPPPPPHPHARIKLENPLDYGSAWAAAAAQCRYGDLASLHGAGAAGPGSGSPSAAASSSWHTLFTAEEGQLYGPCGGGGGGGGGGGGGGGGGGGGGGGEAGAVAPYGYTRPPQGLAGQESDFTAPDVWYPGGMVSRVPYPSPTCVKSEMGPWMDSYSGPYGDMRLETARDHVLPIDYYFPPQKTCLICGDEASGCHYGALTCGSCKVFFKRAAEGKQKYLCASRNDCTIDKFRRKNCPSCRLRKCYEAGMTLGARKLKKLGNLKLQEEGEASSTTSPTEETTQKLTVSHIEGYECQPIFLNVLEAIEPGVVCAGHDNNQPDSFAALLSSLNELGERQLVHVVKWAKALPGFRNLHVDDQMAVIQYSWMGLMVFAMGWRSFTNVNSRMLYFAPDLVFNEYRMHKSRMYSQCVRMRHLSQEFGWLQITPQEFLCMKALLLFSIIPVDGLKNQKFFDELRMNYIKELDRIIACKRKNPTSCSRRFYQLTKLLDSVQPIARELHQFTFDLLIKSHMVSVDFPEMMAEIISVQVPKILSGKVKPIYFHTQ
Procedure, shortened: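 Reporter HEK293 cells were exposed to compounds and R1881 overnight (16 h, 37C); beta-lactamase activity was then quantified by FRET fluorescence.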

[18] = target: Androgen receptor (Homo sapiens) (UniProt P10275); experiment: qHTS assay to identify small molecule agonists of the androgen receptor (AR) signaling pathway (AID 743036; active = well fitted activation curve with a large enough effect in the signal ratio in the repeat runs, with a control signal flat, not every such curve was filed as active; the % refers to the signal ratio)
Procedure, shortened: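 Following a 4 h settling period, AR-UAS-bla HEK293 cells were dosed with compounds for 16 h at 37C. A 2 h room-temperature incubation with LiveBLAzer B/G FRET substrate preceded the fluorescence measurement.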

[19] = target: Androgen receptor (Homo sapiens) (UniProt P10275); experiment: qHTS assay to identify small molecule agonists of the androgen receptor (AR) signaling pathway using the MDA cell line (AID 743040; also: nearly all actives have a fitted effect of over 20% in size)
Procedure, shortened: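 Agonist activity is measured as luciferase luminescence in human MDA-kb2 cells whose MMTV reporter responds to both AR and GR. Compounds in DMSO incubate 16 h at 37C, 0% CO2, and ONE-Glo is read after 30 min.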

[20] = target: Androgen receptor (Homo sapiens) (UniProt P10275); experiment: qHTS assay to identify small molecule antagonists of the androgen receptor (AR) signaling pathway using the MDA cell line (AID 743042; also: nearly all actives have a fitted effect of over 55% in size)
Procedure, shortened: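 MDA-kb2 cells (human breast carcinoma, stably carrying an MMTV-luciferase reporter responsive to AR and GR) were plated at 3,000 cells/well and preincubated 5 hr at 37C, then given compound plus R1881 agonist for 16 h. ONE-Glo luminescence was read.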

Measured: Potency

CC(C)Cc1ccc([C@H](C)C(=O)O)cc1
not listed: [17] | [18] | [19] | [20]
inactive: all other assays above

NC(N)=NCCCCN=C(N)N
not listed: [17] | [18] | [19] | [20]
inactive: all other assays above

CC(C)(Oc1ccc(C2CCCc3ccccc32)cc1)C(=O)O (stereo unspecified)
not listed: [14]
inactive: all other assays above

C[C@@H]1O[C@@H]1P(=O)(O)O
not listed: [13]
inactive: all other assays above

C=C1[C@@H]2CC[C@@H](C2)C1(C)C
not listed: [16] | [17] | [18] | [19] | [20]
inactive: all other assays above

CC[N+](CC)(CC)CCC(O)(c1ccccc1)C1CCCCC1 (stereo unspecified)
not listed: [17] | [18] | [19] | [20]
inactive: all other assays above
